# Results published in ChEMBL document CHEMBL1157539, “Thousands of chemical starting points for antimalarial lead identification” (Nature, 2010).
# How the values were obtained:
# Type in all cases: functional
# [1] = test system: Plasmodium falciparum; assay: GSK_TCMDC: Inhibition of Plasmodium falciparum 3D7 in whole red blood cells, using parasite LDH activity as an index of growth. Test compounds present at 2uM
# [2] = test system: Plasmodium falciparum; assay: GSK_TCMDC: Inhibition of Plasmodium falciparum Dd2 in whole red blood cells, using parasite LDH activity as an index of growth. Test compounds present at 2uM
# [3] = test system: HepG2; assay: GSK_TCMDC: Percent inhibition of human HepG2 cell line. Test compounds present at 10uM.
Compound,Inhibition [1],Inhibition [2],Inhibition [3]
COc1ccc2nc(Nc3nc4cnccc4[nH]3)sc2c1,88%,26%,8%
c1ccc(Oc2ccc(Nc3ccnc4ccc(-c5ccco5)cc34)cc2)cc1,87%,32%,0%
Oc1ccc2[nH]c(-c3cccc(F)c3)nc2c1CN1CCC(N2CCCC2)CC1,100%,54%,0%
Nc1ccc(-c2ccc3ccnc(N)c3c2)cn1.O=C(O)C(F)(F)F,100%,100%,43%
COc1cc2c(cc1N1CC(C)NC(C)C1)N(C(=O)c1ccc(-c3ccc(-c4ncc[nH]4)cc3C)cc1)CC2 (stereo not drawn),98%,58%,7%
O=C(NC1CCN(c2ccnc3ccccc23)C1)c1ccc(OC(F)(F)F)cc1.O=C(O)C(F)(F)F (stereo not drawn),89%,68%,35%
COc1ccc2[nH]ccc(=NN=Cc3cccnc3)c2c1,100%,84%,0%
CN(CCCCCNC(=O)/C=C/c1ccc(Cl)c(Cl)c1)CCCCc1c[nH]c2ccccc12,90%,15%,17%
O=C(NCC1CCN(Cc2cccc(C(F)(F)F)c2)C1)c1cc(-c2cccc(C(F)(F)F)c2)cs1.O=C(O)C(F)(F)F (stereo not drawn),100%,74%,35%
O=C(O)C(F)(F)F.Oc1ccc(-c2nc3c(N4CCN(Cc5ccccc5)CC4)cccc3n2C2CCNCC2)cc1,85%,7%,0%
Cl.O=c1cc(NCCCNCc2cc3c(Cl)cccc3s2)[nH]c2ccccc12,100%,57%,6%
